Measured values: PubChem BioAssay AID431 (Sanford-Burnham Center for Chemical Genomics, 2006)
Out of some 63,000 compounds screened, about 1,100 (1.7%) were called active.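 How the source made its calls: active means compounds whose percent cytotoxicity in the single-dose primary screen, scaled between solvent and toxic-drug controls, exceeds 50; inactive means the rest.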 Many of the other results were omitted from the sample, so actives are more common in it than they were. Potency and affinity values are given separately.

test: viability loss of HPDE-C7K cells – cell-based, fluorescence, HTS, primary screen (AID 431); settings: HPDE-C7K KRASV12 cells, Alamar Blue viability, 48 h; at 10 µM; hits give high values;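 further: 0% = DMSO solvent wells and 100% = doxorubicin-treated wells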

| Compound | cytotoxicity |
| --- | --- |
| CN(C)CCC(=O)c1ccc(Cl)cc1 | 13.3% (inactive) |
| CCC(=O)Nc1ccc(C(=O)n2nc(C)cc2C)cc1 | 10.7% (inactive) |
| Cc1cc(C)cc(N2C(=O)CC(N3CCOCC3)C2=O)c1 (stereo not given) | 1.2% (inactive) |
| Cc1nonc1NC(=O)Nc1cccnc1 | 5.4% (inactive) |
| Cn1c(Cl)cnc1C1CC(=O)c2cc(Cl)ccc2O1 (stereo not given) | 67.1% (active) |
| C=CCOC(=O)C(C#N)c1nc2ccccc2nc1N1CCN(c2ccccc2OCC)CC1 (stereo not given) | 4.2% (inactive) |
| COc1ccc(N2CCN(c3ncnc4c3cnn4-c3ccc(C)cc3C)CC2)cc1 | -12.5% (inactive) |
| COc1cc(C2C(C(=O)OC(C)C)=C(C)Nc3ncnn32)cc(OC)c1OC (stereo not given) | 3.4% (inactive) |
| CCCC(=O)NCCCCNC(=O)CCC | -12.2% (inactive) |
| CCOC(=O)N1CCN(C(=O)c2cnn3c(C(F)F)cc(-c4ccc(C)cc4)nc23)CC1 | 4.7% (inactive) |
| C=CCc1c(C)c(C#N)c2nc3ccccc3n2c1NCCN(C)C | 5.5% (inactive) |
| COc1ccc(CCn2c(N)c(C(=O)NCc3ccco3)c3nc4ccccc4nc32)cc1OC | 57.5% (active) |
| CCN1CCN(Cc2cc(=O)oc3ccc(Cl)cc23)CC1 | -11% (inactive) |
| COc1cccc(-c2nc(N3CCCCC3)c3ccccc3n2)c1O | -18.8% (inactive) |
| N#CC1=C(SCC(=O)c2ccccc2)NC2=C(C(=O)CCC2)C1c1ccco1 (stereo not given) | 41.2% (inactive) |
| O=C(CSc1nc2cc(Cl)ccc2s1)N1CCN(C(=O)c2ccco2)CC1 | 5.8% (inactive) |
| CC(=O)Nc1cccc(NC(=O)CSc2ncc(-c3ccc(Cl)cc3)n2Cc2ccco2)c1 | 83.5% (active) |
| Cc1ccc(S(=O)(=O)N(C)CCCC(=O)NCc2ccc3c(c2)OCO3)cc1 | -7.5% (inactive) |
| CCOC(=O)c1c(C)noc1CP(=O)(c1ccccc1)c1ccccc1 | 2.6% (inactive) |
| CCOC(=O)C1=C(CSc2nc(C)cc(C)c2C#N)OC(N)=C(C#N)C1c1cccs1 (stereo not given) | -2.2% (inactive) |
| Cc1ccc(S(=O)(=O)Nc2ccc3c(c2)nc2n3CCN(Cc3ccccc3)C2)cc1 | 6.9% (inactive) |
| COc1ccccc1C(c1nnnn1Cc1ccccc1)N1CCN(c2nc3ccccc3s2)CC1 (stereo not given) | -13% (inactive) |

| Compound | cytotoxicity |
| --- | --- |
| Cc1nnc2n1N=CC=C(c1ccccc1)S2 | 62% (active) |
| O=C(Nc1ccc2c(c1)OCO2)C(c1ccc(Cl)cc1)N1CCC2(CC1)OCCO2 (stereo not given) | 5.8% (inactive) |
| Cc1cc(N2CCN(c3ccccc3)CC2)nc(-c2ccccc2)n1 | -1.4% (inactive) |
| CCN(CC)C(=O)c1csc(Nc2ccc(C)cc2)n1 | -18.4% (inactive) |
| Cn1c(NCc2ccccc2)nc2c1c(=O)n(Cc1ccccc1)c(=O)n2C | -0.5% (inactive) |
| COc1ccc(C2=Nn3c(nnc3-c3ccccn3)SC2)cc1OC | -4.6% (inactive) |
| Cc1ccc2[nH]c3c(N4CCOCC4)ncnc3c2c1 | 16.2% (inactive) |
| CCC(C)NC(=O)CN(c1ccc2c(c1)OCO2)S(=O)(=O)c1c(C)n[nH]c1C (stereo not given) | 3.1% (inactive) |
| COc1ccc(NC2=NC3(CCCCC3)N=C(N)N2)cc1 | 10.1% (inactive) |
| N#Cc1cc2c(nc1SCC(=O)Nc1sc3c(c1C#N)CCC3)CCCCC2 | 23% (inactive) |
| Cc1nc2sc(C(c3ccccc3)N3CCN(CCO)CC3)c(O)n2n1 (stereo not given) | -1.5% (inactive) |
| Fc1ccccc1CSc1nnnn1-c1ccc2c(c1)OCO2 | 2.3% (inactive) |
| O=C(NCc1ccccc1)c1cccc(NC(=O)c2ccco2)c1 | 35.4% (inactive) |
| C=CCn1sc(N)c(C(=O)OCC)c1=S | 9% (inactive) |
| CCOc1ccccc1NC(=O)CN(c1ccc(OC)cc1)S(=O)(=O)c1c(C)noc1C | 52.8% (active) |
| COc1cccc(OCCn2c(C)c(/C=N/n3cnnc3)c3ccccc32)c1 | 85.9% (active) |
| Oc1c(CN2CCc3ccccc3C2)cc(Cl)c2cccnc12 | -1.6% (inactive) |
| COc1ccc2c(c1)-c1nc(NC(=O)c3cccs3)sc1CC2 | 80.1% (active) |
| COc1cc(-c2c(C#N)c(N)nc3c2CCCC3)ccc1O | -23.5% (inactive) |
| O=C(OCCN(C1=NS(=O)(=O)c2ccccc21)c1ccc(Cl)cc1)c1ccco1 | -16.8% (inactive) |
| COc1cc(C2C(C#N)=C(N)Oc3cc(N)ccc32)cc(OC)c1OC (stereo not given) | 54.9% (active) |
| Cc1ccc(Nc2nc(N)nc(CN3CCN(c4ccccc4)CC3)n2)cc1Cl | 54.7% (active) |

| Compound | cytotoxicity |
| --- | --- |
| Oc1ccc(-c2[nH]ncc2-c2ccc(Cl)cc2)c(O)c1 | 49.9% (inactive) |
| COc1cccc(OC)c1OCCCSc1nc(C)cc(=O)[nH]1 | 6.8% (inactive) |
| COc1ccc(NC(=O)N2CCn3c2nc2ccccc23)cc1 | -17.6% (inactive) |
| O=C(Nc1ccc2nn(-c3ccccc3)nc2c1)c1ccc(Br)o1 | 13.2% (inactive) |
| Cc1cc2c(c(=O)n1CCN(C)C)C(c1ccc(Cl)cc1)C(C#N)=C(N)O2 (stereo not given) | -10.1% (inactive) |
| CCN(CC)c1nc(-c2cccc(OC)c2O)nc2ccccc12 | -8.4% (inactive) |
| CCOC(=O)C1CCCN(C(=O)c2cc3c(C)nc4ccccc4c3o2)C1 (stereo not given) | -14.6% (inactive) |
| O=S(=O)(Nc1cccc(-c2cn3ccsc3n2)c1)c1ccc(F)cc1 | 42.2% (inactive) |
| CCN(CC)S(=O)(=O)c1ccc(OCC(=O)NCc2ccccc2)cc1 | 7.9% (inactive) |
| N#Cc1nc(-c2ccco2)oc1NCc1ccc(F)cc1 | 10.2% (inactive) |
| CCOc1ccc2noc3c2c1C(=O)c1ccccc1-3 | 23.3% (inactive) |
| O=C(Nc1nccs1)c1ccc(COc2ccc(F)cc2)o1 | 5% (inactive) |
| COCCOC(=O)c1[nH]c2c(c1C)C(=O)CC(c1ccco1)C2 (stereo not given) | 65.5% (active) |
| Oc1ccccc1-c1cc(-c2ccc3c(c2)OCCO3)n[nH]1 | 16.4% (inactive) |
| Cc1ccc(CNC(=O)CCS(=O)(=O)c2ccc(Br)s2)o1 | -4.2% (inactive) |
| CC(C)CSc1nc2c(c(=O)[nH]c(=O)n2C)n1CC(O)COc1cccc2ccccc12 (stereo not given) | 63.6% (active) |
| CSCSC1=C(C#N)C(c2ccccc2Cl)C(C(C)=O)=C(C)N1 (stereo not given) | 23.4% (inactive) |
| COc1ccc(S(=O)(=O)n2nc(OC(=O)c3ccccc3)cc2N)cc1 | 0% (inactive) |
| O=C(CSc1nc(Nc2ccccc2)nc(N2CCOCC2)n1)N1CCCC1 | 5.4% (inactive) |
| COc1ccc(S(=O)(=O)N(C)CC(=O)NC2CCCC2)cc1Cl | -18% (inactive) |
| CC(=O)NC(CC(C)C)C(=O)NC(=O)NCc1ccccc1 (stereo not given) | 15.8% (inactive) |
